Assay outcomes as filed in PubChem.
Mcl1-Bid inh = Mcl-1/Bid interaction inhibition. AID 1021. inhibition, % at 21.7 µM. Q07820. hit rate 0.97% among 220,000. TR-FRET Mcl-1/Bid-Dy647 peptide binding, 1536-well;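 active = compounds that cut the binding signal by more than half at the single screening dose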;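 also: His-tagged Mcl-1 with europium anti-His antibody binding Bid BH3 peptide; 0% = Mcl-1 plus peptide wells and 100% = peptide-only wells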
Target sequence (Q07820 whole entry, looked up): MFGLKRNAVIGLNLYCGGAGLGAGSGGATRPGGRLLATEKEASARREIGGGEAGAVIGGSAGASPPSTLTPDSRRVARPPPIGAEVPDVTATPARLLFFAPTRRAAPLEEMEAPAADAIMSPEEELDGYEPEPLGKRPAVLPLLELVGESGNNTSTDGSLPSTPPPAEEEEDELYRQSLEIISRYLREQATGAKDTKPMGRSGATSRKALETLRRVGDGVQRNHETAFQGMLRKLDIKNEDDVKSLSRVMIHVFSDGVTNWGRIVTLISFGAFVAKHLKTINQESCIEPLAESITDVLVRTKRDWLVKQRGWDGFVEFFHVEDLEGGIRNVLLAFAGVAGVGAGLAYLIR
m-calpain inh = calpain II (pig) inhibition. purified calpain II, fluorogenic peptide substrate, 30 min. inhibition, % at 16 µM. hit rate 0.37% among 220,000. AID 1236;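 active = inhibition above about 50%, limit read from the data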
TNF death inh = inhibitors of TNF-alpha induced necroptosis in Jurkat FADD-/- cells; hit rate 0.068% among 220,000; Jurkat FADD-/- TNF necroptosis rescue, ATP luminescence, 24 h; 0 = TNF only, 100 = no-TNF cells; activation (protection from cell death), % at 10 µM;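 active = activation, meaning protection from cell death, of at least 50% relative to plate controls; inactive = activation below 50%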;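 also: necroptosis triggered by 40 ng/mL TNF-alpha added together with compound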
Mcl-1 Bim block = disrupts Bim peptide binding to human Mcl-1; hit rate 0.1% among 190,000; Bead-based flow cytometry, Bim peptide-Mcl-1 binding; Q07820; inhibition, % at 10 µM; in the data active = inhibition above about 40%;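 also: 0% = no compound tracer wells and 100% = peptide blocker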
zVAD death inh = blocks zVAD induced death of L929 cells | L929 zVAD necroptosis rescue, ATP luminescence, 24 h; with zVAD 60 µM | viability rescue, % at 10 µM | hit rate 0.38% among 220,000;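 active = activation, scaled between plate controls, above about 75%, limit read from the data; inactive = activation under that limit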;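 also: 0% = zVAD with DMSO and 100% = DMSO alone without zVAD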
Mcl1-Noxa inh = Mcl-1/Noxa interaction inhibition. Q07820. TR-FRET Mcl-1/Noxa peptide binding, 2 h. inhibition, % at 21.7 µM. hit rate 1.5% among 220,000. AID 1022;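 active = compounds that cut the protein-peptide binding signal by more than 50% relative to plate controls in a single-dose test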;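 also: His-tagged Mcl-1 with rhodamine Noxa BH3 peptide and terbium anti-His antibody; 0% = Mcl-1 plus Noxa peptide wells and 100% = peptide-only wells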
An asterisk follows results filed as active. A selection: hits, their analogues and other compounds. The true share with any hit is near 2.8%.

Results for COc1cccc(-c2cnc(NCc3cc(Cl)ccc3O)n2C)c1 ?
Mcl1-Bid inh: 28; m-calpain inh: 55*; TNF death inh: 4; Mcl-1 Bim block: -4; zVAD death inh: 1; Mcl1-Noxa inh: 45

Results for O=C(Cc1c(Cl)cccc1Cl)OCC(=O)N1CCc2ccccc2C1 ?
Mcl1-Bid inh: 78*; m-calpain inh: 11; TNF death inh: 5; Mcl-1 Bim block: -4; zVAD death inh: 0; Mcl1-Noxa inh: 6

How did O=C(NCCN1CCOCC1)c1ccc2c(c1)N(Cc1ccccc1)C(=O)CS2 do in these assays?
Mcl1-Bid inh: -7; m-calpain inh: 0; TNF death inh: -1; Mcl-1 Bim block: -1; zVAD death inh: 0; Mcl1-Noxa inh: 9

Results for Cc1ccc(C(=O)Nc2nc3n(n2)C(c2ccccc2)CC(=O)N3)cc1 (centres undefined) ?
Mcl1-Bid inh: -8; m-calpain inh: 11; TNF death inh: 0; zVAD death inh: 0; Mcl1-Noxa inh: -27

What do the screens show for `CC(C)c1ccccc1OCCNS(C)(=O)=O`?
Mcl1-Bid inh: -1; m-calpain inh: 10; TNF death inh: -4; Mcl-1 Bim block: 0; zVAD death inh: 0; Mcl1-Noxa inh: 8

How did CCc1ccc(-n2cccc2/C=C2/C(=N)N3C(=NC2=O)SN=C3S(C)(=O)=O)cc1 do in these assays?
Mcl1-Bid inh: -4; m-calpain inh: 10; TNF death inh: 0; Mcl-1 Bim block: 2; zVAD death inh: 3; Mcl1-Noxa inh: 94*

Results for COc1ccc(C(=O)C2CCCN(C(=O)c3cc(C(C)C)no3)C2)cc1F (centres undefined) ?
Mcl1-Bid inh: -34; m-calpain inh: -2; TNF death inh: 0; Mcl-1 Bim block: -3; zVAD death inh: -1; Mcl1-Noxa inh: 4

What do the screens show for `CC1(C)CC(=O)C=C(NCCc2c[nH]c3ccccc23)C1`?
Mcl1-Bid inh: -25; m-calpain inh: -16; TNF death inh: 1; zVAD death inh: 1; Mcl1-Noxa inh: 11

How did Cc1cc(C)n(/N=C/c2cc([N+](=O)[O-])ccc2O)c(=O)c1 do in these assays?
Mcl1-Bid inh: -5; m-calpain inh: -12; TNF death inh: -1; Mcl-1 Bim block: 1; zVAD death inh: 2; Mcl1-Noxa inh: -1

How did O=C(Cn1nc(C(F)(F)F)c2c1CCCC2)NCc1ccco1 do in these assays?
Mcl1-Bid inh: 98*; m-calpain inh: 11; TNF death inh: -3; Mcl-1 Bim block: 1; zVAD death inh: -1; Mcl1-Noxa inh: -2

What do the screens show for `O=C(Cc1cccs1)Nc1nnc(SCc2cccc3ccccc23)s1`?
Mcl1-Bid inh: 18; m-calpain inh: -46; TNF death inh: 1; Mcl-1 Bim block: -3; zVAD death inh: 1; Mcl1-Noxa inh: 68*

How did O=C1C(C=NCc2ccncc2)=C(O)c2ccccc21 do in these assays?
Mcl1-Bid inh: 96*; m-calpain inh: -52; TNF death inh: 2; Mcl-1 Bim block: 0; zVAD death inh: 1; Mcl1-Noxa inh: 17

How did CCOc1ccc2cc(C3CC(c4ccco4)=NN3S(C)(=O)=O)c(Cl)nc2c1 (centres undefined) do in these assays?
Mcl1-Bid inh: -1; m-calpain inh: -17; TNF death inh: 1; zVAD death inh: 1; Mcl1-Noxa inh: -6

What do the screens show for `CNCc1ccccc1OCc1ccccc1F`?
Mcl1-Bid inh: -3; m-calpain inh: -22; TNF death inh: 3; Mcl-1 Bim block: 3; zVAD death inh: 0; Mcl1-Noxa inh: 74*

What do the screens show for `O=C(Nc1nccs1)c1ccc(S(=O)(=O)c2ccccc2)cc1`?
Mcl1-Bid inh: 5; m-calpain inh: -35; TNF death inh: 7; Mcl-1 Bim block: -3; zVAD death inh: 1; Mcl1-Noxa inh: 11

How did Brc1c(NC2=NCCN2)ccc2nccnc12 do in these assays?
Mcl1-Bid inh: 2; m-calpain inh: 1; TNF death inh: 1; Mcl-1 Bim block: 0; zVAD death inh: 1; Mcl1-Noxa inh: 59*

What do the screens show for `CC(=O)Nc1sc(N/N=C\c2cccc(Cl)c2)nc1-c1cccs1`?
Mcl1-Bid inh: -10; m-calpain inh: -77; TNF death inh: 3; Mcl-1 Bim block: -6; zVAD death inh: 1; Mcl1-Noxa inh: 37

How did Cc1ccc(NC(=O)CN2CCc3ccccc3C2)cc1F do in these assays?
Mcl1-Bid inh: 98*; m-calpain inh: -18; TNF death inh: 2; zVAD death inh: 0; Mcl1-Noxa inh: 27

Results for CSc1ccc(/C=N/NC(=O)CN2CCN(Cc3ccccc3Cl)CC2)cc1 ?
Mcl1-Bid inh: -6; m-calpain inh: -7; TNF death inh: 2; Mcl-1 Bim block: -2; zVAD death inh: 2; Mcl1-Noxa inh: 8

Results for O=C(CC1C(=O)N(c2ccccc2)C(=O)N1C1CCCCC1)Nc1ccccc1 (centres undefined) ?
Mcl1-Bid inh: -9; m-calpain inh: 7; TNF death inh: 0; Mcl-1 Bim block: -1; zVAD death inh: -1; Mcl1-Noxa inh: 10

What do the screens show for `O=C(Cc1cccs1)Nc1nnc(Cc2ccccc2)s1`?
Mcl1-Bid inh: -39; m-calpain inh: -61; TNF death inh: 3; Mcl-1 Bim block: -17; zVAD death inh: 0; Mcl1-Noxa inh: 82*

What do the screens show for `COc1cc(/C=C2/C(=O)NN(c3cccc(F)c3)C2=O)ccc1OC(=O)c1ccco1`?
Mcl1-Bid inh: -38; m-calpain inh: 16; TNF death inh: 1; Mcl-1 Bim block: -3; zVAD death inh: 1; Mcl1-Noxa inh: 33

How did O=C(NCc1cccnc1)/C(=C\c1ccc(-c2ccc(Cl)c(Cl)c2)o1)S(=O)(=O)c1ccccc1 do in these assays?
Mcl1-Bid inh: 55*; m-calpain inh: -93; TNF death inh: -15; Mcl-1 Bim block: -5; zVAD death inh: -1; Mcl1-Noxa inh: 40

Results for O=C(NCc1ccco1)c1cccc(Nc2nc3ccc(Br)cc3[nH]2)c1 ?
Mcl1-Bid inh: 0; m-calpain inh: 82*; TNF death inh: -4; Mcl-1 Bim block: -6; zVAD death inh: 1; Mcl1-Noxa inh: 24

Results for O=S(=O)(Nc1ccc(Cl)cc1)c1ccc(N2CCOCC2)c(NC(=S)NC2CC2)c1 ?
Mcl1-Bid inh: -39; m-calpain inh: -20; TNF death inh: 0; Mcl-1 Bim block: 0; zVAD death inh: -1; Mcl1-Noxa inh: 4

Results for O=C(Cc1cccs1)Nc1ccc(S(=O)(=O)N2CCCCC2)cc1 ?
Mcl1-Bid inh: 24; m-calpain inh: -192; TNF death inh: 2; Mcl-1 Bim block: -2; zVAD death inh: 0; Mcl1-Noxa inh: 66*
